# Sampled rows, rich in hits. Any-hit rate of the full collection: about 19%.
# TDP1 cell noCPT: qHTS for Inhibitors of human tyrosyl-DNA phosphodiesterase 1 (TDP1): qHTS in cells in absence of CPT | DT40 Tdp1-/- hTDP1 cells, no CPT, ATP luminescence, 48 h | Potency, µM (highest dose often 46.2 µM), most hits filed as inhibitors | actives 15% (n = 420,000) | AID 686978, 2013; further: nearly all actives have a fitted effect of over 55% in size
#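 Stably hTDP1-transfected Tdp1-null chicken DT40 cells were treated with library compounds minus camptothecin and grown for at least 48 hr at 37 °C, after which cellular ATP was quantified by luminescence.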
# TDP1 cell CPT: qHTS for Inhibitors of human tyrosyl-DNA phosphodiesterase 1 (TDP1): qHTS in cells in presence of CPT | actives 12% (n = 420,000) | AID 686979, 2013 | Potency, µM (doses to about 46.2 µM), actives largely listed as inhibitors | chicken DT40 Tdp1-/-;hTDP1 cells + 20 nM CPT, ATP luminescence, 48 h; further: nearly all actives have a fitted effect of over 55% in size
#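 Cell growth measured by CellTiter-Glo luminescence after a minimum 48 h, 37 C compound exposure with 20 nM CPT in Tdp1-knockout DT40 cells stably expressing hTDP1, seeded 400/well; qHTS titration format.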
# IL-1B inflam inh: qHTS for Inhibitors of Inflammasome Signaling: IL-1-beta AlphaLISA Primary Screen; THP-1 LPS/ATP IL-1B secretion, AlphaLISA, 16 h; active compounds read low; activity change, % at 57.5 µM; actives 4.7% (n = 360,000); in the data active means activity change below about -50%; inconclusive means mostly about -30% to -49%
#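 THP-1 cells pretreated 1 hr with compounds (up to 57.5 uM final), then stimulated with LPS (250 ng/mL final) plus ATP (1.25 mM final); secreted IL-1B measured by AlphaLISA after 16 hr, decreased signal indicating inhibition.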
# Chronic BCR inh: qHTS Assay to Find Inhibitors of Chronic Active B-Cell Receptor Signaling; ABC-DLBCL IkBa-CBG/CBR reporter, luminescence ratio, 4 h; Potency, µM (top dose mostly 46.1 µM), actives largely listed as inhibitors; actives 0.05% (n = 340,000); AID 493014, 2011; active means well fitted inhibition curve with a large enough effect in the signal ratio, with a control signal flat, not every such curve was filed as active; inconclusive means small, poorly fitted or top-dose-only effect, or effect the other way, or a change in a side signal; the % refers to the signal ratio
#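 TMD8 ABC-DLBCL cells carrying doxycycline-inducible green luciferase fused to IkappaBalpha plus unfused red luciferase were exposed to compounds (up to 46 uM) for 4 hrs at 37C. Activity came from the overlap-corrected green/red luminescence ratio.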
# SW480 rereplic: A quantitative high throughput screen for small molecules that induce DNA re-replication in SW480 colon adenocarcinoma cells. SW480 DNA re-replication, Hoechst DNA content imaging, 48 h. Potency, µM (highest dose often 46.1 µM), actives largely listed as activators. actives 1.8% (n = 340,000). AID 624297, 2012; further: nearly all actives have a fitted effect of over 55% in size
#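 Compounds, transferred as 23 nL by pin tool, were incubated with cells for 48 hr; DNA content per nucleus was then quantified by Hoechst staining and fluorescence plate imaging.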
# MCF10A rerep: A quantitative high throughput screen for small molecules that induce DNA re-replication in MCF 10a normal breast cells; actives 2.9% (n = 350,000); Potency, µM (titrated, usually from 46.1 µM), hits mostly activators; MCF 10A DNA re-replication, Hoechst nuclear intensity, 48 h; further: nearly all actives have a fitted effect of over 50% in size
# Hits are given with their value; 0 = inactive; ? = inconclusive; - = no result shown; ! = not active in a repeat; [ ] = dose if it differs, or a comment. Unless noted, the call rests on the fitted dose curve; in most records, active means well fitted curve in the direction sought with a large enough effect; inconclusive means small, poorly fitted or top-dose-only effect, or another doubt; inactive means no such curve, though single readings can be large; an effect the other way counts as inactive or inconclusive.
SMILES,TDP1 cell noCPT,TDP1 cell CPT,IL-1B inflam inh,Chronic BCR inh,SW480 rereplic,MCF10A rerep
Cc1cc(C(=O)Cn2c(CO)nc3ccccc32)c(C)n1C,16µM,?,0,0,0,0
CCOP(=O)(Nc1ccc2oc(=O)c3ccccc3c2c1)OCC,?,?,0,0,0,0
CC1=C(CC(=O)c2ccc(Cl)cc2)C(=O)c2ccccc2C1=O,16.4µM,23.1µM,0,?,4.11µM,4.11µM
Nc1[nH]c(C(=O)c2ccccc2)c(-c2ccc(Cl)cc2Cl)c1C(=O)c1ccc(Cl)c(Cl)c1,?,18µM,?,-,-,-
COc1ccc(C(=O)NCc2nnc(SCC(=O)Nc3nc4ccccc4s3)o2)cc1,?,29µM,0,0,0,0
CCc1ccc(C(c2c(C)nn(-c3ccccc3)c2N)c2c(C)nn(-c3ccccc3)c2N)cc1,?,?,-67,0,0,?
CC(C)(C)OC(=O)C[C@H]1C/C=C\C[C@@H](CC(=O)N(CCO)Cc2ccccc2)C(=O)N2CCC[C@@H]2COC1=O,?,?,0,0,0,0
CC(=O)N[C@@H](CCC(=O)O)C(=O)O,0,0,-,-,0,0
CC(=O)c1sc2nc(-c3cccs3)ccc2c1N,0,0,0,0,?,?
COc1ccc(/C=C/C(=O)NCCCN2CCCCCC2)cc1,0,0,0,0,0,0
C=CCNC(=O)c1c(N)n(-c2cccc(S(N)(=O)=O)c2)c2nc3ccccc3nc12,12µM,15µM,-59,0,4.1µM,3.3µM
O=C(NCCN1CCOCC1)c1ccccc1-c1ccccc1,0,?,0,0,0,0
CC1(NC(=O)Cc2ccc(S(=O)(=O)N3CCOCC3)s2)CCS(=O)(=O)C1 (configuration not stated),0,0,0,0,0,0
O=C(Nc1cccc(F)c1)N1CC[C@@]2(CCCN(C(=O)c3ccco3)C2)C1,0,0,-,-,-,-
COCCn1c(SCc2ccc(C(=O)OC)o2)nc2ccccc2c1=O,20.6µM,?,0,0,0,0
CCC1CCCCN1S(=O)(=O)c1ccc(-n2cnnn2)c(C)c1 (configuration not stated),0,0,0,0,0,0
Cc1ccc(CN2CC(C(=O)Nc3ccccc3N3CCCC3)CC2=O)cc1 (configuration not stated),0,0,0,0,0,0
O=C(Cc1ccc([N+](=O)[O-])cc1)N/N=C/c1ccc([N+](=O)[O-])o1,9.2µM,10.3µM,0,0,0,0
CC(=O)N1N=C(c2ccc(NS(=O)(=O)c3ccccc3)cc2)CC1c1ccco1 (configuration not stated),2.3µM,2.6µM,0,?,12µM,?
COc1cc2c(cc1OC)C(C)N(C(=O)c1cc(Cl)nc(Cl)c1)CC2 (configuration not stated),?,7.31µM,0,0,8.2µM,9.2µM
CC1(C)CC(=O)C2=C(C1)OC(N)=C(C#N)C21C(=O)N(CN2CCOCC2)c2ccccc21 (configuration not stated),0,0,0,0,0,0
CC(C(=O)NCCSCc1cccc(Cl)c1)N(c1ccccc1)S(C)(=O)=O (configuration not stated),13µM!,20.6µM!,0,0,0,0
Fc1cccc(Cc2c(-c3ccco3)nc3ccc(Br)cn23)c1,16.4µM,16.4µM,0,-,-,-
O=C(N/N=C/c1cc([N+](=O)[O-])cc([N+](=O)[O-])c1O)C(O)(c1ccccc1)c1ccccc1,0,0,0,0,0,0
CC1=NN(c2ccc(C)cc2)C(=O)/C1=C\C=C\c1ccccc1,9.2µM,12µM,-180,0,0,?
SMILES,TDP1 cell noCPT,TDP1 cell CPT,IL-1B inflam inh,Chronic BCR inh,SW480 rereplic,MCF10A rerep
CCC(c1nnnn1C(C)(C)CC)N(CCCN1CCOCC1)Cc1cc2cccc(C)c2[nH]c1=O (configuration not stated),?,14µM,0,?,0,?
CC(C)(C)C1CCc2nc(NC(=O)Cc3ccc(Cl)cc3)sc2C1 (configuration not stated),7.31µM,6.51µM,-,-,-,-
Cc1ccc(/C=C2\SC(=S)N(CCC(=O)Nc3cccnc3)C2=O)cc1,0,0,0,?,0,0
COc1ccc(S(=O)(=O)N2CCCCC2)cc1C(=O)N1CCCC1,0,0,0,0,0,0
CC1(Cc2ccc(C(F)(F)F)o2)C(=O)Nc2cc(-c3ccc(F)cc3F)ccc21 (configuration not stated),4.61µM,?,-64.3,-,-,-
CC(=O)c1ccc(N2CCN(S(=O)(=O)c3ccccc3)CC2)c(F)c1,0,0,0,0,0,0
O=C(NC1CCN(Cc2ccccc2)CC1)c1ccccc1OCc1ccccc1Cl,?,16µM,-88,?,0,0
O=C(NCc1ccc(Cl)cc1)C1CCCCN1S(=O)(=O)c1ccccc1 (configuration not stated),?,0,0,?,0,0
COc1ccc(N2CCN(C(=O)c3cc(-c4cccs4)nc4ccccc34)CC2)cc1,?,?,0,0,0,0
CC1(C)CC(=O)c2cnc(NC(=O)Cc3ccc(Cl)cc3)nc2C1,23µM,?,0,0,0,0
O=C(C1CCC1)N1CCN(S(=O)(=O)c2ccc(F)cc2)CC1,0,0,0,0,0,0
CCCCSc1nnc2n(-c3cccc(C)c3)c(=O)c3c4c(sc3n12)CCCC4,16.4µM,?,-,-,-,-
Cc1cc(=O)oc(C)c1C(=O)Nc1cccc(F)c1,?,0,0,0,0,0
COc1ccc(-n2c(-c3ccc(Br)cc3)c[n+]3c2SC(C)C3)cc1 (configuration not stated),1.2µM,1.6µM,-97,0,0,0
O=[N+]([O-])c1cccc(-c2ccc3nnc(SCc4cccnc4)n3n2)c1,0,0,0,-,0,0
COc1ccc(S(=O)(=O)c2nnn(-c3ccc(C(C)C)cc3)c2C)cc1,14.6µM,14.6µM,-,-,-,-
COc1ccc(C2=NN(C(=O)CN3CCCCC3)C(c3ccc(OC)cc3)C2)cc1 (configuration not stated),?,16µM,0,0,0,0
O=c1cc(-c2ccc(F)cc2)nc(SCc2nc(-c3ccc(Cl)cc3)no2)[nH]1,0,0,-,-,-,-
CCCCCOC(=O)Nc1nc(=O)n(C2O[C@H](C)[C@@H](O)[C@@H]2O)cc1F (some centres not stated),-,-,-,-,0,0
O=C(CCCOc1ccc(Br)cc1)Nc1ccc(S(=O)(=O)N2CCOCC2)cc1,16µM,?,?,0,0,?
Cc1cc(S(=O)(=O)N2CCN(CC(=O)N(C)Cc3ccccc3)CC2)ccc1Br,15µM,?,?,?,0,0
Cn1nnc2c(NCCc3ccccc3)ncnc21,0,0,-,?,-,-
O=C1NCCN1Cc1cccc(Cl)c1,0,0,0,0,0,0
Cc1ccsc1C(=O)N1CCC1(C)C(=O)NS(=O)(=O)c1ccccc1 (configuration not stated),0,0,0,-,-,-
Nc1ccc(C(=O)N2CCN(S(=O)(=O)c3ccc(Br)cc3)CC2)cc1[N+](=O)[O-],?,?,0,?,0,0
Cc1cc(SCC(=O)N/N=C/c2ccc(O)c(O)c2)nc2ccccc12,?,?,0,?,?,0

# High-throughput results from PubChem.
